Measurements: PubChem BioAssay
Active and inactive are the calls of the source. Unless noted, no rule for the calls is given here.

What was measured:
[1] = HepG2 liver cancer cell viability effects, profiling panel, resazurin fluorescence, 24 h, PK04 Diversity Set (AID 1172); settings: higher = more signal
[2] = basal S. cerevisiae growth modulation, no modifier, primary screen, OD600, strain BY4716, 24 h, basal condition (AID 1173); settings: OD600, 24 h, higher = more signal, called active from +8 up or from −8 down
[3] = MM1S myeloma cell viability, profiling panel, resazurin fluorescence, basal, 24 h, PK04 Diversity Set (AID 1174); settings: higher = more signal, called active from +8 up or from −8 down;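 also: MM1S multiple myeloma cell line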
[4] = target: Dihydroorotate dehydrogenase (quinone), mitochondrial (Plasmodium falciparum (isolate 3D7)) (UniProt Q08210); experiment: PfDHODH enzyme inhibitors, primary screen, biochemical, C-terminal His tag, absorbance 600 nm (AID 1175); settings: DCIP absorbance 600 nm, higher = more signal, called active from +8 up or from −8 down;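 also: recombinant parasite enzyme with a five histidine tag at its C terminus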
Dihydroorotate dehydrogenase (quinone), mitochondrial (Plasmodium falciparum (isolate 3D7)), sequence (Q08210 whole entry, looked up): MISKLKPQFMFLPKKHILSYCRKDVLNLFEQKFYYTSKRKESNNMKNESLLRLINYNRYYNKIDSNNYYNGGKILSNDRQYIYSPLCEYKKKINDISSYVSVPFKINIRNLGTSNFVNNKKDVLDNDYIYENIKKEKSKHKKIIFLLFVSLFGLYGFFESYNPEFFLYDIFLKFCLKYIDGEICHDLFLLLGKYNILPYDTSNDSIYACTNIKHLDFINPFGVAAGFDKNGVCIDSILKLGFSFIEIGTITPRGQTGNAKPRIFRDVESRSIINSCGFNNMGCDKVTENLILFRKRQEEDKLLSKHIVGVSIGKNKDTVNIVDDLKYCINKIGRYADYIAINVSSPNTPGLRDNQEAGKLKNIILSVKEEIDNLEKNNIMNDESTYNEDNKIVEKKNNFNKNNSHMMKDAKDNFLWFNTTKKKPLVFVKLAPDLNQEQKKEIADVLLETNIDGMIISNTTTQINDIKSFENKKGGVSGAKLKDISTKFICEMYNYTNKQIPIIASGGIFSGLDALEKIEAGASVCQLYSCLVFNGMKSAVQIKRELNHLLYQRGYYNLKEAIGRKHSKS

[5] = P. aeruginosa biofilm formation inhibitors, primary screen, strain PAO1, LB-PBS medium, absorbance 600 nm (AID 1176); settings: P. aeruginosa PAO1 growth/biofilm, A600, 12 h; higher = more signal
[6] = S. cerevisiae RM11-1a growth modifiers, primary screen, strain RM11-1a, OD600, basal, 24 h (AID 1177); settings: OD600, 24 h, higher = more signal, called active from +8 up or from −8 down;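 also: cultures grown under basal conditions with no added stressor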
[7] = E. coli acrAB mutant growth effects, primary screen, E. coli filamentation inducers, strain DRC39, OD650, 24 h (AID 1178); settings: higher = more signal, called active from +8 up or from −8 down;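 also: growth measured as culture turbidity by optical density at 650 nm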
[8] = E. coli acrAB mutant growth effects, primary screen, E. coli filamentation inducers, strain DRC39, OD650, 48 h (AID 1179);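 also: screen aims at cell division blockers that make cells filament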; settings: E. coli DRC39 delta-acrAB growth, higher = more signal, called active from +8 up or from −8 down
[9] = RPMI8226 myeloma cell viability, profiling panel, resazurin fluorescence, basal, 24 h, PK04 Diversity Set (AID 1180); settings: higher = more signal;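 also: RPMI8826 multiple myeloma cell line at 5000 cells per well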
[10] = target: E3 ubiquitin-protein ligase XIAP (Homo sapiens) (UniProt P98170); experiment: XIAP binders, primary screen, biophysical, small-molecule microarray, fluorescence 635 nm (AID 1181); settings: small-molecule microarray binding, higher = more signal;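 also: score merges 667 nm emission and signal to noise over triplicate slides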
E3 ubiquitin-protein ligase XIAP (Homo sapiens), sequence (P98170 whole entry, looked up): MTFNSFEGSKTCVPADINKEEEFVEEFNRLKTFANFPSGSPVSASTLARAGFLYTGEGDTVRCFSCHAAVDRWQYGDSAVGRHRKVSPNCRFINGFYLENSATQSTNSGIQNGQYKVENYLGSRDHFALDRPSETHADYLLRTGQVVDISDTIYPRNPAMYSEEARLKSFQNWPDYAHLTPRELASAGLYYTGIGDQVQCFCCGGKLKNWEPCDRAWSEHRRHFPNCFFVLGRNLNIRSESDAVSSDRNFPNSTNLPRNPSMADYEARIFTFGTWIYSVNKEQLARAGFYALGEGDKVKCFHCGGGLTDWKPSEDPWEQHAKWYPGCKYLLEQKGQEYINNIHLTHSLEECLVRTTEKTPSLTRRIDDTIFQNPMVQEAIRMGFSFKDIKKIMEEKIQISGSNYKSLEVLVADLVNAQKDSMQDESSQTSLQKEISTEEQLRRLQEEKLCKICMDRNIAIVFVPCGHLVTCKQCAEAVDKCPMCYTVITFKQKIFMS

[11] = test system: XIP peptide (Xip251-270) binding; experiment: small-molecule binders of XIP peptide, primary screen, biochemical, small-molecule microarray, fluorescence 635/667 nm, 0.1 µg/mL protein (AID 1182); settings: fluorescent protein binding, 635 nm, higher = more signal, called active from +8 up or from −8 down
XIP peptide (Xip251-270) = experiment: small-molecule binders of XIP peptide, primary screen, biochemical, small-molecule microarray, fluorescence 635/667 nm, 0.5 µg/mL protein (AID 1183); settings: small-molecule microarray binding, fluorescence 635 nm; higher = more signal
[12] = Plasmodium falciparum growth inhibition, primary screen, strain 3D7, DAPI fluorescence, 100 nL (AID 1184);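 also: parasites grown inside human red blood cells in medium with human serum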; settings: P. falciparum 3D7 growth, 3 d, higher = more signal
[13] = target: Homeobox protein Hox-A13 (Mus musculus) (UniProt Q62424); experiment: inhibitors of HoxA13-DNA binding, primary screen, biochemical, fluorescence polarization, labeled oligonucleotide (AID 1185); settings: 15 min, higher = more signal, called active from +8 up or from −8 down
Homeobox protein Hox-A13 (Mus musculus), sequence (Q62424 whole entry, looked up): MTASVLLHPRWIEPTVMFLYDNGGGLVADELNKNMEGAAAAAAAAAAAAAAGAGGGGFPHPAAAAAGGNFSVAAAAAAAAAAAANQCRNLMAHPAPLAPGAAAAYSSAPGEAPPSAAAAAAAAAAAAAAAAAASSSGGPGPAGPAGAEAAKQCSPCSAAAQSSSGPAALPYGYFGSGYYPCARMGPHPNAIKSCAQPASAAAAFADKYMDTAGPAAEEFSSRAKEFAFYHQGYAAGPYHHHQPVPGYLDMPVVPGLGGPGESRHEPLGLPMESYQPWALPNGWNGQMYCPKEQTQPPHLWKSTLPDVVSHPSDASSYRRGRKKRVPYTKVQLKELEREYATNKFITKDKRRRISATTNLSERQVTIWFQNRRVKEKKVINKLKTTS

Row | Compound | z-score [1] | z-score [2] | z-score [3] | composite z-score [4] | z-score [5] | z-score [6] | z-score [7] | z-score [8] | z-score [9] | composite z-score [10] | composite z-score [11] | composite z-score (XIP peptide (Xip251-270)) | z-score [12] | z-score [13]
1 | CCc1cc2c(nc1CC)CCN(CCC(C)=NOC[C@@H](O)COCc1ccco1)C2 | -0.596 | -1.12 (inactive) | -0.24 (inactive) | -0.127 (inactive) | -0.0174 (inactive) | -0.727 (inactive) | 0.377 (inactive) | 0.389 (inactive) | -0.0388 | 0.183 | 2.62 (inactive) | 0.679 | 0.15 | -6.02 (inactive)
2 | CCc1cc2c(nc1CC)CCN(CCC(C)=NO[C@@H](C)c1cc(-c3c(C)cc(C)cc3C)no1)C2 | -0.0169 | -2.75 (inactive) | -0.433 (inactive) | -0.0406 (inactive) | 0.903 (inactive) | 0.526 (inactive) | 0.416 (inactive) | 0.566 (inactive) | 0.374 | 0.19 | -0.712 (inactive) | 0.325 | 0.319 | -2.85 (inactive)
3 | O=C1[C@H]2[C@H]3[C@H](O)[C@H](O)CC(=NOCc4ccccc4)[C@H]3CC[C@H]2C(=O)N1C[C@@H]1CCCO1 | 0.648 | 0.243 (inactive) | 0.18 (inactive) | -0.279 (inactive) | 0.696 (inactive) | -0.485 (inactive) | -0.359 (inactive) | -0.103 (inactive) | -0.323 | -0.0773 | -0.344 (inactive) | 0.567 | 0.319 | -1.68 (inactive)
4 | O=C1[C@H]2[C@H]3[C@H](O)[C@H](O)CC(=NO[C@@H]4O[C@H](CO)[C@@H](O)[C@H](O)[C@H]4O)[C@H]3CC[C@H]2C(=O)N1Cc1ccccc1 | 0.835 | -0.816 (inactive) | -0.183 (inactive) | -0.592 (inactive) | -0.0728 (inactive) | -1.1 (inactive) | -0.395 (inactive) | 0.355 (inactive) | 0.797 | 0.0153 | -0.175 (inactive) | 0.588 | -1.19 | -1.28 (inactive)
5 | CC(CCN1CCCCc2nc(C)c(C)cc21)=NOC(C)CN1CCCCc2nc(C)c(C)cc21 (stereo unspecified) | 0.149 | -0.211 (inactive) | -0.29 (inactive) | 0.159 (inactive) | 0.216 (inactive) | 0.596 (inactive) | 0.5 (inactive) | -0.024 (inactive) | 0.643 | 0.24 | 0.29 (inactive) | 0.805 | -0.883 | -5.75 (inactive)
6 | O=C1C2=CC[C@H]3C(=O)N(Cc4ccc5c(c4)OCO5)C(=O)[C@H]3[C@H]2[C@H](O)[C@@H]2O[C@H]12 | -0.522 | -0.105 (inactive) | -0.677 (inactive) | -0.907 (inactive) | 0.0578 (inactive) | -0.491 (inactive) | 0.166 (inactive) | 0.0632 (inactive) | -1.49 | -0.381 | 0.225 (inactive) | 0.0823 | 1.68 | -0.229 (inactive)
7 | CCCNC(=O)OC[C@H]1O[C@H](CCON=C2[C@H]3CCn4c(=O)n(-c5ccccc5)c(=O)n4[C@H]3[C@H](O)[C@@H]3O[C@H]23)C=C[C@@H]1Oc1ccc(OC)cc1 | -0.633 | -0.521 (inactive) | -1.52 (inactive) | 0.017 (inactive) | 0.0767 (inactive) | 0.12 (inactive) | 0.621 (inactive) | 1.13 (inactive) | -2.05 | -0.2 | 0.118 (inactive) | 0.592 | -1.01 | -6.53 (inactive)
8 | C=CC[C@@H]1C=C[C@H](ON=Cc2ccc(C(=O)N3[C@H](c4ccc(C)cc4)[C@@H](C)CC[C@H]3C(=O)OC)cc2)[C@@H](CO)O1 | 0.456 | -0.0957 (inactive) | -0.435 (inactive) | 0.16 (inactive) | 0.547 (inactive) | 0.674 (inactive) | 0.442 (inactive) | 0.226 (inactive) | 0.0719 | -0.16 | -0.27 (inactive) | 0.379 | 0.495 | -6.28 (inactive)
9 | COc1ccc(O[C@H]2C=C[C@@H](c3ccccc3)O[C@@H]2COC(=O)CCC(C)=NO[C@@H](C)c2cc(-c3c(C)cc(C)cc3C)no2)cc1 | 0.716 | 1.04 (inactive) | 0.622 (inactive) | 0.188 (inactive) | -0.421 (inactive) | 0.108 (inactive) | 0.291 (inactive) | -0.893 (inactive) | 1.14 | -0.151 | -0.491 (inactive) | -0.782 | -0.739 | -0.508 (inactive)
